SNCA expr inh: SNCA gene expression inhibition | HEK-293 SNCA-luciferase knock-in, luminescence, 24 h | Potency, µM (titrated, usually from 57.2 µM), without a hit: top-dose activity change, negative = inhibition, most hits filed as inhibitors | 0.17% of 140,000 active | AID 1671194;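 further: plate controls were DMSO cells for no effect and cell-free wells for full effect; nearly all actives have a fitted effect of over 45% in size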
3T3 cytotox: cytotoxic compounds in NIH 3T3 cells | NIH 3T3 viability, CellTiter-Glo ATP luminescence, 48-72 h | 4.3% of 94,000 active | AID 1345082 | Potency, µM (top dose mostly 96.7 µM), without a hit: at the highest dose activity change, negative = cytotoxicity, actives largely listed as inhibitors; further: nearly all actives have a fitted effect of over 55% in size
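NIH 3T3 cells at 400 cells/well received 23 nL of compound by pintool and were incubated 48 or 72 h at 37 °C. Viability was read as ATP-coupled CellTiter-Glo luminescence.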
HEK cytotox: kills HEK 293 cells; HEK 293 viability, ATP luminescence (CellTiter-Glo), 48-72 h; AID 1345083; Potency, µM (doses to about 115 µM), for inactives: top-dose activity change, negative = cytotoxicity, actives largely listed as inhibitors; 6.6% of 94,000 active; further: nearly all actives have a fitted effect of over 60% in size
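Cells seeded first (HEK 293, 250 cells/well), then compound added by pintool. Incubation ran 48 or 72 hr at 37 degree Celsius. CellTiter-Glo was added and luminescence imaged after 10 min at room temperature.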
NPR1 antag: blocks ANP-stimulated signaling of human Npr1 receptor | P16066 | HEK293 hNpr1 GloSensor cGMP, ANP-stimulated luminescence | Potency, µM (series often up to 46.3 µM), for the others: top-dose activity change, negative = inhibition, most hits filed as inhibitors | 1.6% of 76,000 active | AID 1347048; calls by dose curve; further: nearly all actives have a fitted effect of over 60% in size
Target sequence (P16066 whole entry, looked up): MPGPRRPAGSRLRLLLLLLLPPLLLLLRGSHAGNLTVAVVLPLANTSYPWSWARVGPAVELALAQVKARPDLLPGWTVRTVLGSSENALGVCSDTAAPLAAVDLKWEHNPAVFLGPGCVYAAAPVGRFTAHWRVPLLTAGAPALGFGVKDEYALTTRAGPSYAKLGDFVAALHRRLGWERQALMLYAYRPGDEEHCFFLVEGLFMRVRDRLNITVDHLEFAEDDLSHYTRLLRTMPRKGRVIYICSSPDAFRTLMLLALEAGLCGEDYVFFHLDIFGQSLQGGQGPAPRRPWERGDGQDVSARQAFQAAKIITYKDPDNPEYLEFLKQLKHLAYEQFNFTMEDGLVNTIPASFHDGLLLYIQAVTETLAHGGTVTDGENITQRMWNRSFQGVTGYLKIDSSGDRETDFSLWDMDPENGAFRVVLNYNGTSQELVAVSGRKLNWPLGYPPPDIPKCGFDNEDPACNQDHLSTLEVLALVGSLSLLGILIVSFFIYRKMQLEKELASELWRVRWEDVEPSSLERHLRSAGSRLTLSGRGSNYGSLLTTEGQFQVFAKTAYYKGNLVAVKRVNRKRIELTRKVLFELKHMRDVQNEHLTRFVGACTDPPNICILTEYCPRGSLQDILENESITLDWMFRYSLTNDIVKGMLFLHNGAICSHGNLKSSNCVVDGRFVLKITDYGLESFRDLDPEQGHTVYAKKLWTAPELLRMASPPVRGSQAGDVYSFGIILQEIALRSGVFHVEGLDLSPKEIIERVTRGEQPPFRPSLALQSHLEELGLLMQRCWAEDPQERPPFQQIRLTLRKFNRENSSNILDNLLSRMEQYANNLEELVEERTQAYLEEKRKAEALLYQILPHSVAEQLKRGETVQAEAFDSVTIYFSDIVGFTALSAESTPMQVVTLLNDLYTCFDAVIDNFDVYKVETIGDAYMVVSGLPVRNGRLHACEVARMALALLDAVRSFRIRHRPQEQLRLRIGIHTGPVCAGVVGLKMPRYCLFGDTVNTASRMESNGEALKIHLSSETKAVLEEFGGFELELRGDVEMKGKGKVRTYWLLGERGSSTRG
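Compound pre-incubated 30 min at room temperature on GloSensor-loaded HEK293 cells stably carrying hNpr1 and the pGS-40F cGMP biosensor. Stimulation uses hNppA at 0.1 nM final; luminescence is taken at baseline and 20 min post-agonist.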
Luciferase inh: Photinus pyralis luciferase inhibition. P08659. purified P. pyralis luciferase, luminescence, biochemical. Potency, µM (doses to about 115 µM), actives largely listed as inhibitors. 2.5% of 76,000 active; further: nearly all actives have a fitted effect of over 65% in size
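Inhibitors were tested against purified firefly luciferase in a biochemical, low-substrate format (both substrates at 10uM) and luminescence measured with a CCD imager.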
HEK293 viab: cell viability loss counter-screen | HEK-293-SNCA-luc viability, GF-AFC fluorescence, 24 h | Potency, µM (top dose mostly 57.1 µM), for the others: top-dose activity change, negative = cytotoxicity, hits mostly cytotoxic | 0.12% of 150,000 active;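 further: 0% = DMSO-treated cells and -100% = medium-only wells without cells; nearly all actives have a fitted effect of over 30% in size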
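HEK-293-SNCA-luc cells (1500/well) plated 24 h, then exposed 24 h to a dilution series; GF-AFC added 30 min at 37C, fluorescence 405/540 nm; normalised to medium-only and DMSO wells, Hill fit.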
Active calls of the source: *; i = inactive; ? = inconclusive; . = no result shown; [ ] = another dose, or the depositor's remark. Shown are actives, neighbours in structure and some others; about 7.4% of the full set was active somewhere. Unless noted, the call rests on the fitted dose curve; in most records, active means well fitted curve in the direction sought with a large enough effect; inconclusive means small, poorly fitted or top-dose-only effect, or another doubt; inactive means no such curve, though single readings can be large; an effect the other way counts as inactive or inconclusive. Unless noted, on the % scale 0 is the no-effect control and ±100 the full control effect; potency means the concentration at half of the fitted maximal effect.

SMILES | SNCA expr inh | 3T3 cytotox | HEK cytotox | NPR1 antag | Luciferase inh | HEK293 viab
CCc1noc(-c2cn(C3CCN(C(=O)c4cccc5[nH]ccc45)CC3)nn2)n1 | 21% | -24% | ? | -26% | i | 5%
C=CCn1cc2c3c(cccc31)[C@H](CC(C)C)N[C@H](C(=O)NC1CCCC1)C2 | ? | 32µM* | 40µM* | 0%[70.6 µM] | i | -29%[87.6 µM]
CC(C)C[C@@H]1N[C@H](C(=O)NC(C)C)Cc2cn(Cc3ccncc3)c3cccc1c23 | ? | 32µM* | ? | ? | i | ?
CC(C)(C)c1ccc(-n2ncc3c2CCCC3NC(=O)c2c[nH]c(=O)[nH]c2=O)cc1 (stereo not given) | 3% | ? | 32µM* | 8.9µM* | ? | -17%
COCCOCc1nc(C2CCN(C(=O)NCc3ccccc3)CC2)no1 | 14% | 1% | i | 4% | i | 8%
Cc1c(CN2C[C@@H](CN(C)CCO)[C@@H](CO)C2)[nH]c2c(Cl)cccc12 | -17% | 79µM* | 45µM* | 4% | i | 12%
NC(=O)c1cccc(-c2cc3c(cn2)CN(CCc2ccccc2)CCN3)c1 | ? | 89µM* | ? | -6%[70.6 µM] | ? | -22%[87.6 µM]
CCN(CC)C(CNc1ncncn1)c1ccco1 (stereo not given) | ? | i | 4% | 1% | i | -6%
O=C(c1cn2cc(-c3ccccc3)sc2n1)N1CCOCC1 | -89%[87.6 µM] | ? | 89µM* | . | . | 1%[87.6 µM]
CN1CCCC1COc1ccc2c(n1)CN(Cc1ccc(C(F)(F)F)cc1)C(=O)CO2 (stereo not given) | -11%[87.6 µM] | ? | ? | -2%[70.6 µM] | i | -18%[87.6 µM]
CC1(COc2ccccc2)COc2ccc(C(=O)NCc3ccccc3)cc2N1 (stereo not given) | ? | 50µM* | 63µM* | -22%[70.6 µM] | i | ?
O=[S+]([O-])(c1ccccc1)N1CCCN(c2ccnc3ccnn23)CC1 | 13% | ? | ? | . | . | 8%
CN(C)CCN(Cc1ccco1)C(=O)Cn1nc2n(c1=O)CCC(N)CC2 (stereo not given) | 24% | -2% | 1% | 2% | i | 1%
c1ccc(-c2noc(-c3cncnc3NC3CCCCC3)n2)cc1 | -6% | -7% | i | 1% | i | 10%
COCC(=O)N[C@@H]1C=C[C@@H](c2c(C)nn(-c3ccc(C(C)(C)C)cc3)c2C)C1 | 60%[87.6 µM] | 22µM* | 40µM* | -27%[70.6 µM] | ? | -27%[87.6 µM]
CCCN1CCC2(CCN(C(=O)c3ccc(C)cc3)CC2)Oc2ccccc21 | -5% | ? | ? | 0% | i | 13%
Cn1ncc2c(N3CCN(S(N)(=O)=O)CC3)nc(C3CCCC3)nc21 | -21% | 40µM* | -25% | -2% | i | -7%
COCCOc1ccc2c(n1)CCN(C(=O)NC1CCCC1)C2 | ? | ? | -9% | 3% | i | 1%[12.5 µM]
O=C(Nc1cccc(C(F)(F)F)c1)Nc1cccs1 | -6% | . | . | . | . | -25%
Cn1nc(C(=O)N2CCCN(c3cc(-c4ccc(Cl)cc4)[nH]n3)CC2)c2ccccc21 | -10% | ? | 40µM* | -27% | i | -24%
